Bioassay records (PubChem BioAssay)
Gal4-VP16 FLuc: VP16 counterscreen qHTS for inhibitors of ROR gamma transcriptional activity; 3.5% of 310,000 active; AID 2546, 2010; Potency, µM (highest dose often 53.6 µM), without a hit: at the highest dose activity, negative = inhibition, most hits filed as inhibitors; Drosophila S2 Gal4-VP16 UAS-luciferase, luminescence, 20 h;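 note: Gal4-VP16 expression switched on by copper sulfate through the metallothionein promoter; potency is the fitted concentration of half-maximal effect; nearly all actives have a fitted effect of over 50% in size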
ELG1 DNA repair: qHTS screen for small molecules that inhibit ELG1-dependent DNA repair in human embryonic kidney (HEK293T) cells expressing luciferase-tagged ELG1. Potency, µM (highest dose often 46.1 µM), without a hit: at the top dose activity change, negative = inhibition, most hits filed as inhibitors. 2.3% of 330,000 active. HEK293T ELG1-luciferase reporter, luminescence, 16 h; DNA damage induced by 5-fluorouridine. AID 504467, 2011; note: potency is the fitted concentration of half-maximal effect; nearly all actives have a fitted effect of over 55% in size
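5-Fluorouridine DNA damage + compound/DMSO, 2,000 cells/well, 16 h, 37 °C/5% CO2. ONE-Glo, 30 min RT, luminescence. Readout = decrease in reporter signal.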
B2AR arrestin: qHTS assay of beta-arrestin-biased ligands of beta2-adrenergic receptor; Beta-2 adrenergic receptor (Homo sapiens), P07550; AID 492947, 2010; 0.02% of 330,000 active; beta-arrestin recruitment to beta2AR, cell-based reporter; Potency, µM (series often up to 46.1 µM), inactives show top-dose activation, usual class: activators;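 note: potency is the fitted concentration of half-maximal effect; 0% = DMSO controls and full agonism = EC100 isoproterenol or metaproterenol; nearly all actives have a fitted effect of over 65% in size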
TSHR antagonist: Antagonists of the Thyroid Stimulating Hormone Receptor: HTS campaign; Thyrotropin receptor (Homo sapiens), P16473; TSHR-expressing cells, TSH-stimulated cAMP HTRF, 2 h; stronger effect = lower value; activity change, negative = inhibition, % at 11.5 µM; 0.2% of 330,000 active; AID 504810, 2011;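 active = activity change below a set negative limit, meaning inhibition stronger than a set level, cut at about -70% in these data; inconclusive = activity change between two set negative limits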
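Competitive HTRF cAMP read-out (cryptate anti-cAMP antibody, cAMP-d2; 30 min, room temperature) in freshly harvested TSHR cells. Compounds added before TSH at EC80 (4nM final), followed by 2 hours' incubation at 37 deg C.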
RORg inh: qHTS for inhibitors of ROR gamma transcriptional activity; Nuclear receptor ROR-gamma (Mus musculus), P51450; Drosophila S2 Gal4-RORgamma UAS-luciferase reporter, 20 h; Potency, µM (doses to about 53.6 µM), for inactives: top-dose activity change, negative = inhibition, hits mostly inhibitors; 5.4% of 310,000 active; AID 2551, 2010; note: potency is the fitted concentration of half-maximal effect; nearly all actives have a fitted effect of over 60% in size
Target sequence (P51450 whole entry, looked up, the tested form may be a part): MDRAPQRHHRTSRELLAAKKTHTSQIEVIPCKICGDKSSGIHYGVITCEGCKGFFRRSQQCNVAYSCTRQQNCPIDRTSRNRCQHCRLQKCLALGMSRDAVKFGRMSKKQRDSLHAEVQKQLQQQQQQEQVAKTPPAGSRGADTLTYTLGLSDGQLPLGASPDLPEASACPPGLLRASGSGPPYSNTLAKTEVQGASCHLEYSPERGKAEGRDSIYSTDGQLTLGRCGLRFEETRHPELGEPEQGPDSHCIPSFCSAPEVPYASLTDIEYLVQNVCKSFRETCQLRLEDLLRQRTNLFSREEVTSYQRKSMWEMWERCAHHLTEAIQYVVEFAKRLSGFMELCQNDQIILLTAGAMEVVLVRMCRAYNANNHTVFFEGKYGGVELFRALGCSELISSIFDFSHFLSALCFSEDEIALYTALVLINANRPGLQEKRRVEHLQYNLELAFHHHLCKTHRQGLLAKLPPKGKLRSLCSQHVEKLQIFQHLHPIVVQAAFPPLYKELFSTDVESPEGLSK
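Stable Schneider cell line, Gal4 DNA-binding domain fused to ROR gamma, UAS-luciferase. Cmpd 1 hr RT → CuSO4 700 uM final → 20 hr RT → luciferase reagent 10 min → luminescence.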
* marks the source's active call; other numbers are inactive results. Hits are enriched below; roughly 7.5% of the tested compounds scored in any of these assays. Unless noted, calls come from the whole dose curve; as a rule, active = well fitted curve in the direction sought with a large enough effect; inconclusive = small, poorly fitted or top-dose-only effect, or another doubt; inactive = no such curve, though single readings can be large; an effect the other way counts as inactive or inconclusive. Unless noted, % is set by controls: 0 for no effect and ±100 for the full control effect.

`CN(C)c1ccc(C(=S)NCc2ccco2)cc1` gave Gal4-VP16 FLuc 7.9µM*, ELG1 DNA repair inconclusive, B2AR arrestin 0%, TSHR antagonist -12 and RORg inh 4µM*.
For Cc1ccccc1-c1cc(NCc2ccccc2)ncn1 the results were Gal4-VP16 FLuc 20% and RORg inh -5%.
`Cc1cc(C)cc(-n2c(C)cc(/C=N/NC(=O)CN(c3c(C)cccc3C)S(C)(=O)=O)c2C)c1` gave Gal4-VP16 FLuc -20%, ELG1 DNA repair -3%, B2AR arrestin 0%, TSHR antagonist 14 and RORg inh 13µM*.
For CCOc1cccc(-c2cc(C(=O)Nc3ccon3)c3ccccc3n2)c1 the results were Gal4-VP16 FLuc -5%, ELG1 DNA repair 13µM*, B2AR arrestin 0%, TSHR antagonist -4 and RORg inh inconclusive.
CC(=O)N1CCN(S(=O)(=O)c2cccc(C(=O)OCC(=O)N(CCC#N)c3ccc(F)cc3)c2)CC1 was read as ELG1 DNA repair -9%, B2AR arrestin 0% and TSHR antagonist 5.
COc1ccccc1CNC(=O)COC(=O)CSc1ccc(F)cc1 was read as ELG1 DNA repair 2%, B2AR arrestin -1% and TSHR antagonist 8.
`COc1ccc(OC)c(NC(=S)N2CCC(C(O)(c3ccccc3)c3ccccc3)CC2)c1` gave Gal4-VP16 FLuc inconclusive, ELG1 DNA repair -11%, B2AR arrestin -1%, TSHR antagonist -7 and RORg inh 16µM*.
`Cn1c(=O)c(C(=O)NNC(=O)c2ccccc2Cl)c(O)c2ccccc21` gave Gal4-VP16 FLuc inconclusive, ELG1 DNA repair 14%, B2AR arrestin 15%, TSHR antagonist -8 and RORg inh 11µM*.
`CCNC(=S)Nc1ccc(Cl)cc1` gave Gal4-VP16 FLuc -83%, ELG1 DNA repair 10%, B2AR arrestin -3%, TSHR antagonist 18 and RORg inh 8.9µM*.
Screening CC[C@H](C)[C@H](NC(=O)[C@H](CO)NC(=O)[C@H](C)NC(=O)[C@H](C)NC(=O)[C@H](CCC(N)=O)NC(=O)[C@H](CCCCN)NC(=O)[C@H](CCCN=C(N)N)NC(=O)[C@@H](N)CS)C(=O)N[C@@H](CCCCN)C(=O)N[C@H](C(=O)N[C@@H](C)C(=O)N[C@H](C(=O)N[C@@H](CO)C(=O)O)C(C)C)C(C)C returned Gal4-VP16 FLuc -3% and RORg inh 1%.
CN(C)CC(CCC(CN(C)C)C(O)(c1ccccc1)c1ccccc1)C(O)(c1ccccc1)c1ccccc1 (centres undefined) was read as Gal4-VP16 FLuc inconclusive, ELG1 DNA repair 18µM*, B2AR arrestin 0%, TSHR antagonist 3 and RORg inh inconclusive.
`N/C(=N\OC(=O)c1cccc2ccccc12)c1ccncc1` gave Gal4-VP16 FLuc -8%, ELG1 DNA repair inconclusive, B2AR arrestin 0%, TSHR antagonist 2 and RORg inh -17%.
Cc1[nH]n(-c2nc(-c3ccccc3F)cc(=O)[nH]2)c(=O)c1CCO was read as Gal4-VP16 FLuc -2%, ELG1 DNA repair 0%, B2AR arrestin 0%, TSHR antagonist -8 and RORg inh 10µM*.
`Cc1ncc(CO)c2c1Oc1nc(-c3ccccc3F)nc(SCC(=O)N(C)c3ccccc3)c1C2` gave Gal4-VP16 FLuc inconclusive, ELG1 DNA repair 2.9µM*, B2AR arrestin -1%, TSHR antagonist 0 and RORg inh inconclusive.
Screening O=c1oc2cc(O)ccc2cc1-c1ccc2c(c1)OCCO2 returned Gal4-VP16 FLuc -28% and RORg inh -17%.
`CCn1cc(C(=O)NCc2ccco2)c(=O)c2cc(S(=O)(=O)N3CCC(C)CC3)ccc21` gave Gal4-VP16 FLuc 4%, ELG1 DNA repair 10µM*, B2AR arrestin 1%, TSHR antagonist 11 and RORg inh 1%.
`COc1ccc(C(=O)NCCC2=CCCCC2)cc1` gave Gal4-VP16 FLuc inconclusive, ELG1 DNA repair inconclusive, B2AR arrestin -2%, TSHR antagonist 6 and RORg inh 13µM*.
COc1ccc(/C=C2/SC(=S)N(CCCC(=O)Nc3cccc(O)c3)C2=O)cc1 was read as Gal4-VP16 FLuc 2.5µM*, ELG1 DNA repair -17%, B2AR arrestin 0%, TSHR antagonist -5 and RORg inh 0.32µM*.
Cc1c(I)c(=O)n(-c2ccccc2)n1C was read as Gal4-VP16 FLuc -9% and RORg inh 1%.
For CN(C)C(=O)N1CCC(C(=O)N2CCCC(C(=O)c3ccc(C(C)(C)C)cc3)C2)CC1 (centres undefined) the results were Gal4-VP16 FLuc -1%, ELG1 DNA repair 15µM*, B2AR arrestin 0%, TSHR antagonist -2 and RORg inh inconclusive.
For CCOc1ccc(/C=C/C(=O)N(CC)CC(=O)Nc2ccc3c(c2)OCCO3)cc1OC the results were ELG1 DNA repair -30%, B2AR arrestin 0% and TSHR antagonist -1.
`O=C(Nc1nc(-c2ccc(F)cc2)cs1)C1CCN(C(=O)c2ccc(F)cc2)CC1` gave ELG1 DNA repair 18µM*, B2AR arrestin 0% and TSHR antagonist inconclusive.
For CSCc1cc(N(C)c2ccccc2)nc(-c2ccccn2)n1 the results were Gal4-VP16 FLuc 3.2µM*, ELG1 DNA repair inconclusive, B2AR arrestin -1%, TSHR antagonist -6 and RORg inh 0.56µM*.
`COc1ccc(C2CC(C(F)(F)F)n3nc(C(=O)NCc4cn(C)nc4C)c(Cl)c3N2)cc1` (centres undefined) gave Gal4-VP16 FLuc -11%, ELG1 DNA repair 23µM*, B2AR arrestin 0%, TSHR antagonist -17 and RORg inh 34%.
For CCOc1ccc(-c2nnc(NC(=O)CCCOc3cccc(C)c3)o2)cc1 the results were Gal4-VP16 FLuc inconclusive, ELG1 DNA repair inconclusive, B2AR arrestin 0%, TSHR antagonist 0 and RORg inh 6.3µM*.
For Cc1ccc(S(=O)(=O)Nc2ccc3c(c2)n(C)c(=O)n3C)cc1 the results were Gal4-VP16 FLuc inconclusive, ELG1 DNA repair inconclusive, B2AR arrestin 0%, TSHR antagonist 7 and RORg inh 35%.
For Cc1ccc(NC(=O)c2c(C(F)(F)F)nn(C)c2SCc2ccc(Cl)cc2)cc1C the results were Gal4-VP16 FLuc -1%, ELG1 DNA repair 2%, B2AR arrestin 0%, TSHR antagonist -12 and RORg inh 0.45µM*.
CN1CCN(c2nc3ccccc3nc2C(C#N)S(=O)(=O)c2ccccc2)CC1 (centres undefined) was read as Gal4-VP16 FLuc -8%, ELG1 DNA repair 8.2µM*, B2AR arrestin -1%, TSHR antagonist -2 and RORg inh -9%.
Screening CCc1c2c(nc3cccc(C(C)C)c13)-c1cccc(=O)n1C2 returned Gal4-VP16 FLuc -11% and RORg inh 0%.
For CCOC(=O)c1cc(-c2ccc(OC)cc2)nn1-c1ccc(C(=O)O)cc1 the results were Gal4-VP16 FLuc -13%, ELG1 DNA repair -1%, B2AR arrestin 0%, TSHR antagonist -8 and RORg inh -11%.
